Hits are enriched below; roughly 11% of the tested compounds scored in any of these assays.
NPR1 antag = Natriuretic polypeptide receptor (hNpr1) antagonism - Primary qHTS; Atrial natriuretic peptide receptor 1 (Homo sapiens), P16066; 1.6% of 76,000 active; HEK293 hNpr1 GloSensor cGMP, ANP-stimulated luminescence; Potency, µM (titrated, usually from 46.3 µM), usual class: inhibitors; calls by dose curve; also: nearly all actives have a fitted effect of over 60% in size
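HEK293 cells stably expressing human Npr1 and cGMP GloSensor pGS-40F, loaded 2 h with 2% GloSensor reagent, given compound 30 min at room temperature. Luminescence read before and 20 min after 0.1 nM hNppA.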
3T3 cytotox = Cytotoxic Profiling in NIH 3T3 Cell Line of Diverse Libraries Using Quantitative High-Throughput Screening. Potency, µM (top dose mostly 96.7 µM), most hits filed as inhibitors. 4.3% of 94,000 active. AID 1345082, 2018. NIH 3T3 viability, CellTiter-Glo ATP luminescence, 48-72 h; also: nearly all actives have a fitted effect of over 55% in size
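Luminescent ATP readout (CellTiter-Glo, 10 min RT) after 48 or 72 hr compound exposure of NIH 3T3 cells seeded at 400 cells/well in 1536-well format; quantitative HTS.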
Luciferase inh = Firefly luciferase inhibition profiling of diverse chemical library using quantitative high-throughput screening | Luciferin 4-monooxygenase (Photinus pyralis), P08659 | purified P. pyralis luciferase, luminescence, biochemical | Potency, µM (titrated, usually from 115 µM), most hits filed as inhibitors | 2.5% of 76,000 active; also: nearly all actives have a fitted effect of over 65% in size
Target sequence (P08659 whole entry, looked up): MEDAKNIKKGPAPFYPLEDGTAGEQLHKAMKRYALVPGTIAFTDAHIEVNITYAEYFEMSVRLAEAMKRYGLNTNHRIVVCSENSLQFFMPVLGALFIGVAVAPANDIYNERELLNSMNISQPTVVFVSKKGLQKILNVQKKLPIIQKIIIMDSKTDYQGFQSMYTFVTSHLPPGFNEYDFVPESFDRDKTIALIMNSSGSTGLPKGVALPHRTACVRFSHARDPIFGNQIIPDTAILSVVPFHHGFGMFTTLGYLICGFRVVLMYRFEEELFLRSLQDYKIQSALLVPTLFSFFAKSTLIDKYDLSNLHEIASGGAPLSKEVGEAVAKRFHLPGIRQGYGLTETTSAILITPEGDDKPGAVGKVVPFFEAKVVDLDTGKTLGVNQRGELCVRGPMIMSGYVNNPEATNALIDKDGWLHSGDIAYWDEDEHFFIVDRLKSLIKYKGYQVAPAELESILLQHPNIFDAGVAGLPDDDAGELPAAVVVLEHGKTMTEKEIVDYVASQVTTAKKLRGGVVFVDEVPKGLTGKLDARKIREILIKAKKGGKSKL
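FLuc 10nM, D-luciferin 10uM, ATP 10uM, Mg acetate 10mM, Tris acetate pH 7.5, Tween/BSA; cpd qHTS; enzyme added last; CCD luminescence.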
HEK293 tox = Cytotoxic Profiling in HEK 293 Cell Line of Diverse Libraries Using Quantitative High-Throughput Screening | HEK 293 viability, ATP luminescence (CellTiter-Glo), 48-72 h | Potency, µM (doses to about 115 µM), actives largely listed as inhibitors | 6.6% of 94,000 active; also: nearly all actives have a fitted effect of over 60% in size
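Luminescence from cellular ATP, measured with CellTiter-Glo, indicates HEK 293 viability. Cells plated at 250 cells/well are treated with compound for 48 or 72 hr at 37 degree Celsius before reagent addition.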
Of the large screens only hits and unclear results are named; the others gave an inactive call. Unless noted, calls follow the shape of the dose curve; as a rule, active = well fitted curve in the direction sought with a large enough effect; inconclusive = small, poorly fitted or top-dose-only effect, or another doubt; inactive = no such curve, though single readings can be large; an effect the other way counts as inactive or inconclusive.

CC(C)Nc1nccc(C2(c3ccccc3Cl)CCNCC2)n1	HEK293 tox inconclusive
CC(=O)Nc1cccc(-c2cc(C(=O)NCc3c(C)cc(C)[nH]c3=O)c3c(c2)N(C(C)C)CCO3)c1	3T3 cytotox 45µM, HEK293 tox inconclusive
Cc1nc(NC(=O)C2c3ccccc3C(=O)N(C3CCCC3)C23CCCC3)sc1C (centres undefined)	3T3 cytotox inconclusive
O=C1COc2ccc(Nc3cccnc3)nc2CN1Cc1ccc(C(F)(F)F)cc1	3T3 cytotox inconclusive, HEK293 tox 89µM
c1cncc(Nc2cc3c(cn2)CN(Cc2cccs2)CCN3)c1	3T3 cytotox inconclusive, Luciferase inh inconclusive, HEK293 tox inconclusive
Fc1cccc(CN2CCNc3cc(Nc4cccnc4)ncc3C2)c1	3T3 cytotox 32µM, Luciferase inh 35µM, HEK293 tox inconclusive
COCCNC(=O)C[C@@H]1C[C@@H](C(C)C)[C@H](CNS(C)(=O)=O)C=C1C	none
C=CCn1cc2c3c(cccc31)[C@H](CC(C)C)N[C@H](C(=O)NCc1ccccn1)C2	3T3 cytotox inconclusive, HEK293 tox 50µM
Cc1ccc(CNC(=O)N2CC[C@@H]3C(=O)NCCCCCCN(Cc4ccncc4)[C@@H]3C2)cc1	none
Cc1noc(-c2ccc(OC3CN(C(=O)NC4CCCCC4)C3)cc2)n1	NPR1 antag inconclusive, 3T3 cytotox inconclusive, HEK293 tox 39.8µM
CC(NC(=O)C1CCN(C(=O)c2ncn3c2COC(c2ccc(Cl)cc2)C3)CC1)c1ccccc1 (centres undefined)	none
Cn1c(C(=O)N2CCc3c(n(Cc4cccnc4)n(-c4ccccc4)c3=O)C2)cc2ccccc21	3T3 cytotox 28µM
CN1C[C@@H](NC(=O)CC(C)(C)CC(=O)O)C[C@H]1c1nc(-c2ccc3c(c2)OCO3)no1	Luciferase inh 50µM
CCOC(=O)C1CCCN(C(=O)C2CC(c3ccc(CC)cc3)CN(C(=O)c3ccoc3)C2)C1 (centres undefined)	3T3 cytotox inconclusive, HEK293 tox 45µM
COc1ccc(C(=O)N2C[C@@H]3C[C@H](C2)c2ccc(NS(=O)(=O)c4ccccc4C#N)c(=O)n2C3)cc1	none
O=c1c2nc(-c3cccc(O)c3)ccc2ncn1Cc1ccccn1	3T3 cytotox 20µM
COc1ccc(OC)c(S(=O)(=O)N2CCC(C(=O)N3CCCCCCNC(=O)CC3)CC2)c1	none
CC(=O)N1CCCN(C(=O)C2CCN(c3nccc(Nc4ccc(C)cc4)n3)CC2)CC1	3T3 cytotox inconclusive (no result: NPR1 antag, Luciferase inh)
COc1ccccc1C(=O)NC1CCCc2c1[nH]c1c(Cl)cccc21 (centres undefined)	3T3 cytotox inconclusive, HEK293 tox inconclusive
CC1=C[C@@H](CNC(=O)c2ccnc(Cl)c2)[C@H](C(C)C)C[C@H]1Cc1nc2ccc(C)cc2[nH]1	NPR1 antag inconclusive, 3T3 cytotox 17.8µM, HEK293 tox inconclusive
O=C(C1CCCN(C(=O)C2CC2)C1)N1CCC(N2Cc3cccn3C2=O)CC1 (centres undefined)	none (no result: NPR1 antag, Luciferase inh)
CCN1CCN(CC(O)COc2cccc(CNC3(c4ccccc4)CC3)c2)CC1 (centres undefined)	3T3 cytotox inconclusive, HEK293 tox 31.6µM
CCNC(=O)N1CC(Oc2cccc(-c3nc(-c4ccccc4)no3)c2)C1	3T3 cytotox inconclusive, HEK293 tox 35µM
O=C1CO[C@H]2CCN(Cc3c[nH]c4ccccc34)CC[C@@H]2N1Cc1ccccc1	3T3 cytotox 89µM, HEK293 tox inconclusive
NC[C@H]1O[C@H](Cc2cc(-c3ccc(F)cc3)on2)CC[C@@H]1O	NPR1 antag 14.1µM, Luciferase inh 35.5µM, HEK293 tox inconclusive
COCCN1C(=O)c2ccccc2C(C(=O)Nc2nc3ccccc3s2)C12CCCCC2 (centres undefined)	3T3 cytotox 44.7µM, Luciferase inh inconclusive, HEK293 tox inconclusive
CCC(=O)N1CCC2(CC1)CC(N(Cc1ccccc1)C1CC1)CCO2 (centres undefined)	none
CCc1ccc(NC(=O)c2ccc3c(c2)N(CC)C2CCCCCN2C3=O)cc1 (centres undefined)	3T3 cytotox 28µM, Luciferase inh inconclusive, HEK293 tox 18µM
CC(C(=O)N1CC(Oc2ccc(-c3noc(-c4ccncc4)n3)cc2)C1)c1ccccc1 (centres undefined)	3T3 cytotox 25µM, HEK293 tox inconclusive (no result: NPR1 antag, Luciferase inh)
N#Cc1ccc(CN2CC[C@H]3C(=O)NCCCCCCN(Cc4ccncc4)[C@@H]3C2)cc1	3T3 cytotox inconclusive, HEK293 tox inconclusive
CC1(C)[C@H](Cc2cc(CC3CCCCC3)on2)C[C@@H]1NC(=O)c1ccco1	NPR1 antag inconclusive, 3T3 cytotox 71µM, HEK293 tox 25µM
CCN1c2cc(C(=O)Nc3ccccc3C)ccc2C(=O)N2CCCCCC21 (centres undefined)	HEK293 tox inconclusive
COC(=O)c1cccc(NC(=S)N[C@@H]2C=C[C@@H](c3c(C)nn(-c4ccc(C(C)C)cc4)c3C)C2)c1	NPR1 antag inconclusive, 3T3 cytotox inconclusive, Luciferase inh 13µM, HEK293 tox inconclusive
O=C(COc1ccccc1)N1CCc2c(n(Cc3cccnc3)n(CCc3ccccc3)c2=O)C1	3T3 cytotox 35µM
O=C(NCCNC(=O)c1ccc(-c2cncnc2)cc1)c1ccc(Cl)cc1	none (no result: NPR1 antag, Luciferase inh)
Cc1ncsc1C(=O)N1CCC2(CC1)OC(=O)N(Cc1ccccc1)C2(C)c1cccnc1 (centres undefined)	3T3 cytotox 22µM
COc1ccc(C(=O)N2CCC(C(=O)N3CCC(N4Cc5ccccc5C4=O)CC3)CC2)cc1	none (no result: NPR1 antag, Luciferase inh)
COc1ccccc1-c1cccc(C(=O)N2CCC[C@H]2C(=O)N2CCCCC2)c1	none (no result: NPR1 antag, Luciferase inh)
CCCNC(=O)CCC1CCN(C(=O)c2ccccc2F)CC1	Luciferase inh 40µM
CN(CCC(O)c1ccccc1)c1nccc(-c2cccnc2)n1 (centres undefined)	3T3 cytotox inconclusive, HEK293 tox 32µM
O=C(NCCNC(=O)c1ccc(-c2cccc(C(F)(F)F)c2)cc1)c1ccccc1	none (no result: NPR1 antag, Luciferase inh)
COc1ccc2nc(C[C@@H]3C[C@@H](C(C)C)[C@H](CN4C(=O)C(C)=C(C)C4=O)C=C3C)[nH]c2c1	3T3 cytotox inconclusive, HEK293 tox inconclusive
CCN1CCCC(c2nc3ccc(F)cc3c(=O)[nH]2)C1 (centres undefined)	none
CS(=O)(=O)c1ccc(CN2CCC[C@H]2c2nc(-c3ccnc(N4CCC(C(N)=O)CC4)c3)no2)cc1	none
Cc1cc(C)c(CNC(=O)c2cc(-c3ccccc3F)cc3c2OCCN3C)c(=O)[nH]1	3T3 cytotox 50µM, HEK293 tox 71µM
O=C(NCc1ccccn1)c1cn2cc(-c3cccc(C(F)(F)F)c3)sc2n1	HEK293 tox inconclusive (no result: NPR1 antag, Luciferase inh)
COCCNC(=O)c1cc(-c2ccc([S+](C)(=O)[O-])cc2)nc2c1cnn2C	none (no result: NPR1 antag, Luciferase inh)

Compound activity (PubChem)
